Drawing on PubChem BioAssay, this text covers growth inhibition for 40 molecules.

A number with no mark means an inactive call. Active and inactive are the calls of the source.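 The calls were made as follows: active = growth inhibition above 50% at the single 2 µM test dose, taken to imply half-maximal potency below 2 µM; inactive = the rest.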

The assay is described as follows: antimalarial activity against Dd2 strain (AID 2302).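 Also: 0% = DMSO untreated growth and 100% = chloroquine plus artemisinin killed control.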 The following applies: P. falciparum Dd2 in RBCs, LDH growth readout, 72 h; at 2 µM; active compounds read high.
As for `N#Cc1ccc(-c2ccc(C(=O)NCCCCN3CCC(c4nc5ccccc5[nH]4)CC3)cc2)cc1`, the growth inhibition was 13%.

For the molecule `c1cncc(CCNCc2ccc(-c3ccc(CNC4Cc5ccccc5C4)cc3)cc2)c1`, the growth inhibition was 29%.

`O=C(Nc1ccc(Cl)cc1)Nc1cccc(-c2cccc(-c3nc4ccccc4[nH]3)c2)c1`: the growth inhibition is 56% (active). With `Cc1cccc2[nH]c(-c3ccc(-c4ccc(CN5CCN(C6CCN(C)CC6)CC5)cc4)cc3)nc12`, the growth inhibition is 100% (active). As to `CN(C)CCN(C)Cc1ccc(-c2cccc(NC(=O)c3ccc(Cl)cc3)c2)cc1`, the growth inhibition was 71% (active). With `O=C(Nc1cccc(-c2ccc(NCCCN3CCCC3)nc2)c1)c1ccccc1`, the growth inhibition is 21%. Regarding `Cc1nnsc1C(=O)Nc1cccc(-c2cccc(-c3nc4ccc(F)cc4[nH]3)c2)c1`, the growth inhibition is 45%. Under `COc1ccc2nccc([C@@H](O)CN3CCC(NCC(=O)Nc4cc(F)cc(F)c4)CC3)c2n1` stands 28%. The same measure for `Cc1cc(N2CCCCC2)nc2ccc(NC(=O)c3cccc([N+](=O)[O-])c3)cc12`: 99% (active); for `O=S(=O)(c1cc(Cl)sc1Cl)N(CCC(O)(C(F)(F)F)C(F)(F)F)Cc1cccc(O)c1`: 97% (active). Under `CC(=O)Nc1cc(C(=O)Nc2cccc(-c3cccc(-c4nc5ccc(C(F)(F)F)cc5[nH]4)c3)c2)ccc1C` stands 43%; under `COC(=O)c1ccc(C2OC3(C(=O)c4ccccc4C3=O)C(OC)=C2Cl)cc1C(C)=O` (stereo not given), 85% (active). Turning to `Cc1ccc(S(=O)(=O)N2CCN(C(=O)c3cc(-c4cccs4)[nH]n3)CC2)c(C)c1`, the growth inhibition is 81% (active). The same measure for `O=C(NCCCN1CCOCC1)c1csc(Nc2ccc(Cl)c(Cl)c2)n1`: 23%; for `CCCc1cc(Cc2cnc(N)nc2N)ccc1OCCCCCC(=O)OCC`: 1%. As for `CC(=NNC(=S)Nc1ccccc1Cl)c1ccccn1`, the growth inhibition is 99% (active). Regarding `O=C(Cn1c(CCc2cccc(F)c2F)nc(=O)c2cccnc21)N(Cc1ccc(-c2ccc(C(F)(F)F)cc2)cc1)C1CCN(C2CCOCC2)CC1`, the growth inhibition was 67% (active). For `CCn1c(-c2ccccc2)cc2nnc3ccccc3c21`, the growth inhibition was 87% (active). Under `CCCc1ccc(S(=O)(=O)NC2CCN(c3ccnc(Nc4ccc(OC)cc4)n3)C2)cc1` (stereo not given) stands 45%; under `O=C(C=Cc1cccs1)Nc1ccc(-c2nc3ccccc3[nH]2)cc1`, 3%. With `O=C(CC1SC(N2N=C(c3cccs3)CC2c2ccccc2)=NC1=O)Nc1ccc(Cl)cc1` (stereo not given), the growth inhibition was 88% (active). For the molecule `O=C(NCc1ccc(Cl)c(Cl)c1)c1ccc(-c2nc3ccc(Cl)cc3[nH]2)cc1`, the growth inhibition was 22%. Consider `C=C[C@H]1CN(CCCCCCC)CC[C@H]1CC(=O)Nc1cnnc2ccc(OC)cc12`, for which the growth inhibition was 100% (active). Under `O=C(Cc1ccc(NC(=O)c2ccc(O)c(-c3ccc(Cl)c(Cl)c3)c2)cc1)NCCc1ccc(Cl)c(Cl)c1` stands 88% (active); under `COc1cc2c(c(Cl)c1OC)CCN(Cc1ccccc1)CC2c1ccc(C(N)=O)cc1` (stereo not given), 60% (active). Under `Clc1cnc2ccc3c(c2c1CCN1CCC(NCc2cc4c(cn2)OCCO4)CC1)OCCO3` stands 18%; under `Cc1cccc2[nH]c(-c3cccc(-c4ccc(CNCCCN5CCCC5=O)cc4)c3)nc12`, 38%. Under `Cc1nc2nc(N)nc(N)c2c(C)c1Cc1ccccc1` stands 0%; under `CC(C)(C)c1ccc(C(=O)Nc2cccc(Nc3c(C(=O)NCc4cccc(C(F)(F)F)c4)cnc4c(O)cccc34)c2)cc1`, 79% (active). Regarding `NCCCNc1nccc(N2CCc3ncnc(Nc4ccc(OCc5cccc(F)c5)c(Cl)c4)c3C2)n1`, the growth inhibition was 93% (active). The same measure for `COc1cc2nc(N3CCC(CNC(=O)c4cccc5cccnc45)CC3)nc(N)c2cc1OC`: 33%; for `S=C(Nc1cccc(Cl)c1)NC1CCN(c2ccnc3cc(Cl)ccc23)C1` (stereo not given): 89% (active). For `Cc1cccc2[nH]c(-c3cccc(-c4ccc(NC(=O)C(=O)c5cccn5C)cc4)c3)nc12`, the growth inhibition is 46%. As to `Cc1cc(N[C@@H](Cc2ccccc2)C(=O)NCc2cccc(F)c2)nc(Nc2ccccc2)n1`, the growth inhibition was 92% (active). The same measure for `CN1CCCN(Cc2ccc(-c3ccc(NC(=O)c4cccc(Cl)c4)cc3)cc2)CC1`: 64% (active); for `CCS(=O)(=O)c1ccc(-c2cnc3[nH]cc(-c4ccc(N)cc4)c3c2)cc1`: 99% (active); for `CC(C)c1ccc(OCC(O)CN(CCN2CCOCC2)C(=O)Nc2ccc(Br)cc2)cc1` (stereo not given): 44%.

Take `CN1CCc2cc(Br)c(O)cc2C1Cc1ccccc1Cl` (stereo not given): the growth inhibition is 88% (active). Under `OC1CCC(Nc2ccc3ncc(-c4ccc5ccccc5c4)n3n2)CC1` (stereo not given) stands 94% (active); under `COc1ccc(Nc2cc(C)c3cc(NC(=O)c4ccncc4)ccc3n2)cc1`, 26%.
